Data on 3 compounds can be found in PubChem BioAssay (EPA / NIEHS).

One may read the AC50 as the concentration at which the activity in the assay is half-maximal.

The structures appear in SMILES notation. Several values for one entry are separate records, joined by “and”; a condition that tells them apart may be missing. Equal values may be shown once. Where a structure was tested more than once in an assay, its records may differ in their call. Activity calls are given as the source filed them. The calls were made as follows: active = hit-call score of the fitted dose curve at least 0.9, where 1 is the maximum; inactive = score below 0.9.

Read-out in assay [1]: Interleukin-1 alpha (IL1a), IL1A (gene 3552)
Kind of assay: BSK_KF3CT_IL1a: BioMAP Diversity Plus: KF3CT Assay for Interleukin-1 alpha (IL1a) Biomarker Activity (AID 2283070). To be noted: primary human keratinocytes with fibroblasts; actives raise or lower the signal. An outline of the steps: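 Chemicals were dosed onto co-cultured human keratinocytes and foreskin fibroblasts, IL-1a was quantified by ELISA at 24 h, and activity was fitted in both directions relative to DMSO controls.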

Read-out in assay [2]: TIMP metallopeptidase inhibitor 2 (TIMP2), TIMP2 (gene 7077)
Nature of the assay: BSK_KF3CT_TIMP2: BioMAP Diversity Plus: KF3CT Assay for TIMP metallopeptidase inhibitor 2 (TIMP2) Biomarker Activity (AID 2283071). To be noted: primary human keratinocytes with fibroblasts; actives raise or lower the signal. An outline of the steps:
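Cells: human keratinocytes co-cultured with foreskin fibroblasts. Treat with chemical, 24 h. Measure TIMP-2 by ELISA; fit curves bidirectionally vs DMSO baseline.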

Read-out in assay [3]: Transforming growth factor beta 1 (TGFb1), TGFB1 (gene 7040)
Kind of assay: BSK_KF3CT_TGFb1: BioMAP Diversity Plus: KF3CT Assay for Transforming growth factor beta 1 (TGFb1) Biomarker Activity (AID 2283072). The following applies: primary human keratinocytes with fibroblasts; actives raise or lower the signal. An outline of the steps: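 Primary human skin cells (keratinocytes, foreskin fibroblasts) were co-cultured, exposed to test chemical and sampled at 24 h. TGF-b1 levels were measured by ELISA and fitted bidirectionally relative to DMSO.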

Read-out in assay [4]: C-C motif chemokine 2 (Homo sapiens) (UniProt P13500)
Nature of the assay: BSK_KF3CT_MCP1: BioMAP Diversity Plus: KF3CT Assay for Monocyte Chemoattractant Protein 1 (MCP1/CCL2) Biomarker Activity (AID 2283073). The following applies: primary human keratinocytes with fibroblasts; actives raise or lower the signal. An outline of the steps: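 ELISA readout of MCP-1 after 24 h chemical dosing of a human skin primary co-culture of keratinocytes and foreskin fibroblasts. Activity was fitted in both directions against DMSO.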

Read-out in assay [5]: Matrix Metallopeptidase 9 (MMP9), MMP9 (gene 4318)
Kind of assay: BSK_KF3CT_MMP9: BioMAP Diversity Plus: KF3CT Assay for Matrix Metallopeptidase 9 (MMP9) Biomarker Activity (AID 2283074).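 As to AC50: MMP9 protein level quantified by ELISA in the co-culture.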 To be noted: primary human keratinocytes with fibroblasts; actives raise or lower the signal. An outline of the steps: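 Human keratinocyte/foreskin fibroblast co-culture; compound added; 24 h; MMP-9 by ELISA; bidirectional fit vs DMSO baseline.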

Read-out in assay [6]: urokinase plasminogen activator (uPA), PLAU (gene 5328)
Nature of the assay: BSK_KF3CT_uPA: BioMAP Diversity Plus: KF3CT Assay for urokinase plasminogen activator (uPA) Biomarker Activity (AID 2283075). The following applies: primary human keratinocytes with fibroblasts; actives raise or lower the signal. An outline of the steps: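 ELISA readout of uPA, analyzed for signal gain or loss relative to DMSO, from a human primary keratinocyte–foreskin fibroblast co-culture measured 24 h after chemical treatment.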

Read-out in assay [7]: CD40, CD40 (gene 958)
Nature of the assay: BSK_LPS_CD40: BioMAP Diversity Plus: LPS Assay for CD40 Biomarker Activity (AID 2283076). The following applies: primary human HUVEC with PBMC; actives raise or lower the signal. An outline of the steps: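 Cells were dosed, incubated 24 h, then assayed for CD40 by ELISA. Gain or loss of signal was analysed relative to DMSO controls. The culture paired human umbilical vein endothelium with peripheral blood mononuclear cells.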

Read-out in assay [8]: E-selectin (Homo sapiens) (UniProt P16581)
Nature of the assay: BSK_LPS_Eselectin: BioMAP Diversity Plus: LPS Assay for Eselectin Biomarker Activity (AID 2283077). The following applies: primary human HUVEC with PBMC; actives raise or lower the signal. An outline of the steps:
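Primary human vascular co-culture (endothelium plus PBMC) was dosed with chemical, then E-selectin quantified by ELISA at 24 h. Endpoint values derive from bidirectional curve fitting relative to DMSO.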

Read-out in assay [9]: Interleukin-8 (IL8), CXCL8 (gene 3576)
Kind of assay: BSK_LPS_IL8: BioMAP Diversity Plus: LPS Assay for Interleukin-8 (IL8) Biomarker Activity (AID 2283078). To be noted: primary human HUVEC with PBMC; actives raise or lower the signal. An outline of the steps:
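Readout is IL-8 by ELISA, taken 24 h after compounds were added to LPS-stimulated endothelial/PBMC co-cultures. Both increases and decreases relative to DMSO control were scored through bidirectional fitting.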

Assay [10] can be described thus: BSK_LPS_SRB: Viability Assessment in the BioMAP Diversity Plus: LPS Assay (AID 2283079).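 Also: total protein by sulforhodamine B absorbance as a cytotoxicity measure; measured one day after compound addition; fitted in both directions against DMSO so loss or gain of signal counts.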 To be noted: primary human HUVEC with PBMC. An outline of the steps: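 Readout is SRB absorbance at 560 nm (0.1% stain, TCA-fixed parallel cultures) as a total-protein cytotoxicity measure. Cells: primary human umbilical vein endothelium plus peripheral blood mononuclear cells, 24 h after chemical exposure; DMSO served as baseline.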

Read-out in assay [11]: Interleukin-1 alpha (IL1a), IL1A (gene 3552)
Kind of assay: BSK_LPS_IL1a: BioMAP Diversity Plus: LPS Assay for Interleukin-1 alpha (IL1a) Biomarker Activity (AID 2283080). The following applies: primary human HUVEC with PBMC; actives raise or lower the signal. An outline of the steps: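 ELISA read-out of IL-1 alpha from a human primary vascular co-culture (endothelium plus PBMC) under LPS, sampled 24 hours post-dosing. Activity was fitted in both directions relative to DMSO controls.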

Read-out in assay [12]: Monocyte Chemoattractant Protein-1 (MCP1), CCL2 (gene 6347)
Nature of the assay: BSK_LPS_MCP1: BioMAP Diversity Plus: LPS Assay for Monocyte Chemoattractant Protein-1 (MCP1) Biomarker Activity (AID 2283081).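 As to AC50: secreted MCP-1 protein quantified by ELISA in culture supernatant.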 The following applies: primary human HUVEC with PBMC; actives raise or lower the signal. An outline of the steps: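 Human endothelial–PBMC co-cultures were dosed with chemical, then LPS-driven MCP-1 levels were quantified by ELISA at 24 h. Activity in either direction was fitted versus DMSO negative control.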

Assay [13] in a line: BSK_LPS_PGE2: BioMAP Diversity Plus: LPS Assay for Prostaglandin E2 (PGE2) Biomarker Activity (AID 2283082).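 As to AC50: secreted prostaglandin E2 measured by ELISA in LPS-stimulated co-culture.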 To be noted: primary human HUVEC with PBMC; actives raise or lower the signal. An outline of the steps:
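LPS-activated HUVEC/PBMC co-culture; cmpd dosed, 24 h; PGE2 by ELISA; bidirectional fit vs DMSO; SRB (0.1%, TCA-fixed, 560 nm) in parallel plates for overt cytotox.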

Read-out in assay [14]: Macrophage colony-stimulating factor (MCSF), CSF1 (gene 1435)
Kind of assay: BSK_LPS_MCSF: BioMAP Diversity Plus: LPS Assay for Macrophage colony-stimulating factor (MCSF) Biomarker Activity (AID 2283083). The following applies: primary human HUVEC with PBMC; actives raise or lower the signal. An outline of the steps:
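ELISA readout of M-CSF after 24 h compound exposure in a human endothelial/PBMC co-culture. Activity, in either direction, is fitted relative to DMSO vehicle.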

Read-out in assay [15]: Tissue Factor, F3 (gene 2152)
Nature of the assay: BSK_LPS_TissueFactor: BioMAP Diversity Plus: LPS Assay for Tissue Factor Biomarker Activity (AID 2283084). The following applies: primary human HUVEC with PBMC; actives raise or lower the signal. An outline of the steps:
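ELISA signal for cell-surface Tissue Factor (CD142) was read 24 h after compound dosing of an LPS-stimulated human endothelial–PBMC primary co-culture. Gain or loss of signal was scored relative to DMSO.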

Read-out in assay [16]: Tumor necrosis factor (Homo sapiens) (UniProt P01375)
Kind of assay: BSK_LPS_TNFa: BioMAP Diversity Plus: LPS Assay for Tumour Necrosis Factor alpha (TNFa) Biomarker Activity (AID 2283085). The following applies: primary human HUVEC with PBMC; actives raise or lower the signal. An outline of the steps: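 Read-out is ELISA of TNFa in primary human endothelial cell–PBMC co-cultures at 24 h after compound. Activity in either direction was fitted against DMSO.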

Read-out in assay [17]: Vascular cell adhesion molecule 1 (VCAM1), VCAM1 (gene 7412)
Nature of the assay: BSK_LPS_VCAM1: BioMAP Diversity Plus: LPS Assay for Vascular cell adhesion molecule 1 (VCAM1) Biomarker Activity (AID 2283086). To be noted: primary human HUVEC with PBMC; actives raise or lower the signal. An outline of the steps:
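HUVEC + PBMC co-culture, LPS system; compound 24 h; VCAM-1 by ELISA; bidirectional fit vs DMSO control; parallel SRB (0.1%, TCA-fixed, 560 nm) for cytotoxicity.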

Read-out in a further assay: CD38, CD38 (gene 952)
Kind of assay: BSK_SAg_CD38: BioMAP Diversity Plus: SAg Assay for CD38 Biomarker Activity (AID 2283087). The following applies: primary human HUVEC with PBMC; actives raise or lower the signal. An outline of the steps: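 Human HUVEC plus PBMC co-culture stimulated with superantigen; CD38 measured by ELISA 24 h after chemical dosing. Fluorescence read-out, bidirectional fit against DMSO; cytotoxicity tracked in parallel by SRB and Alamar Blue.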

Read-out in assay [18]: CD40, CD40 (gene 958)
Nature of the assay: BSK_SAg_CD40: BioMAP Diversity Plus: SAg Assay for CD40 Biomarker Activity (AID 2283088). To be noted: primary human HUVEC with PBMC; actives raise or lower the signal. An outline of the steps: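 Compounds were dosed onto a human primary endothelial–PBMC co-culture, and after 24 h CD40 was quantified by ELISA using a fluorescence signal. Activity in either direction was fitted relative to DMSO.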

Read-out in the next assay: CD69, CD69 (gene 969)
Kind of assay: BSK_SAg_CD69: BioMAP Diversity Plus: SAg Assay for CD69 Biomarker Activity (AID 2283089).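 As to AC50: cell surface CD69 protein quantified by ELISA with fluorescence detection.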 To be noted: primary human HUVEC with PBMC; actives raise or lower the signal. An outline of the steps: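 Endothelial/PBMC co-culture; chemical added; 24 h incubation; CD69 ELISA with fluorescence detection; bidirectional fit vs DMSO.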

Chain of Tumor necrosis factor (Homo sapiens) (P01375 whole entry, looked up): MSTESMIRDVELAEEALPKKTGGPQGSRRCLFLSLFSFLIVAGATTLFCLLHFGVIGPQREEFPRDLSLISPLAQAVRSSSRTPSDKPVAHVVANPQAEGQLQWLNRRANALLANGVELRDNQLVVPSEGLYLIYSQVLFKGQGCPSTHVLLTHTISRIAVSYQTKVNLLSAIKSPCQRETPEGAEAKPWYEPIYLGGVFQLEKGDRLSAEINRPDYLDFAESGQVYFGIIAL
Chain of E-selectin (Homo sapiens) (P16581 whole entry, looked up): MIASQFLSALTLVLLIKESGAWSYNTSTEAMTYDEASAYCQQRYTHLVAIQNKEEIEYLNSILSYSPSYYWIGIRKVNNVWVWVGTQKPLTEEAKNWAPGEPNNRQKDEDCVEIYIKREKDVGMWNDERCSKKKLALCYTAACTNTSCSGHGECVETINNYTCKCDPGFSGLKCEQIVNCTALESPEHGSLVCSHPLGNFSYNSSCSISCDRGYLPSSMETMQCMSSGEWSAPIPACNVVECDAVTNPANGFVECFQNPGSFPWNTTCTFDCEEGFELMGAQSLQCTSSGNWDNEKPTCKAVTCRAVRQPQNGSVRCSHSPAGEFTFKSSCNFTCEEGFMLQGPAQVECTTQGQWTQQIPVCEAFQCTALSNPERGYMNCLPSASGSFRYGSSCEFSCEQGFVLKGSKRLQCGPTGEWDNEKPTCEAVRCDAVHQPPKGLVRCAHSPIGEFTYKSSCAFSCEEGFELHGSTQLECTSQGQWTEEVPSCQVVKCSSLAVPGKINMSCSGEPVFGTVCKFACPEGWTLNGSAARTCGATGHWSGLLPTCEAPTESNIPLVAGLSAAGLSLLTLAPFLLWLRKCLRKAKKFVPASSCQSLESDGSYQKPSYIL

Turning to `CC(C)CCCC(C)CCO` (centres undefined), the concentration at half-maximal activity (AC50) is 34.4 µM (active) in assay [1]; 30.5 µM (active) in assay [2]; 30.1 µM (active) in assay [3]; 33.5 µM (active) in [4]; 36.4 µM (active) in [5]; 36.1 µM (active) in assay [6]. In addition, the outcome was “inactive” in the assay with CD40, CD40 (gene 958) [7]; “inactive” in [8]; “inactive” in assay [9]; “inactive” in assay [10]; “inactive” in assay [11]; “inactive” in assay [12]. In addition, the outcome in [13] was “inactive”; in [14], “inactive”; in assay [15], “inactive”; in assay [16], “inactive”; in [17], “inactive”; with CD38, CD38 (gene 952) it was “inactive”. Moreover, the outcome in the assay with CD40, CD40 (gene 958) [18] is “inactive”; with CD69, CD69 (gene 969), “inactive”.

Regarding `NS(=O)(=O)C(F)(F)C(F)(F)C(F)(F)C(F)(F)C(F)(F)C(F)(F)F`, the outcome in assay [1] was “inactive”; in [2] it was “inactive”; in assay [4], “inactive”; in assay [5] it was “inactive”; in assay [6] it was “inactive”; with CD40, CD40 (gene 958) [7], “inactive”. Further, the outcome in [8], in assay [9], in assay [10], in assay [11], in assay [12] and in [14] was inactive. Besides, the outcome is “inactive” in assay [15]; “inactive” in assay [16]; “inactive” in the assay with CD38, CD38 (gene 952). Also, the half-maximal activity concentration (AC50) in assay [5] is 14.6 µM (active); in the assay with CD40, CD40 (gene 958) [7], 20.1 µM (active); in assay [10], 40.1 µM (active); in [12], 30 µM (active); in assay [13], 10.7 µM (active) and 13.8 µM (active); in assay [17], 5.95 µM (active) and 46.8 µM (active). The AC50 was 43.9 µM (active) in the assay with CD38, CD38 (gene 952); 26.3 µM (active) and 30 µM (active) with CD40, CD40 (gene 958) [18]; 28.6 µM (active) and 32.5 µM (active) with CD69, CD69 (gene 969).

On to `CC(C)(C)c1cc(CCC(=O)NCCCCCCNC(=O)CCc2cc(C(C)(C)C)c(O)c(C(C)(C)C)c2)cc(C(C)(C)C)c1O`, for which the outcome in assay [1], in [2], in [3], in [4], in assay [5] and in [6] was inactive. The outcome with CD40, CD40 (gene 958) [7] is “inactive”; in assay [8] it was “inactive”; in [9], “inactive”; in assay [10] it was “inactive”; in assay [11], “inactive”; in assay [12], “inactive”. For the same compound, the outcome in assay [13] is “inactive”; in [14] it was “inactive”; in [15], “inactive”; in assay [16], “inactive”; in assay [17] it was “inactive”; with CD38, CD38 (gene 952), “inactive”. Further, the outcome with CD40, CD40 (gene 958) [18] was “inactive”; in the assay with CD69, CD69 (gene 969) it was “inactive”.
